Measured values as given in PubChem BioAssay (NCI).
Where “and” joins values, the source holds several entries; their conditions need not be identical. Equal entries are not always repeated. The panel holds about 79,000 compounds, 15% with a hit somewhere; the sample as a whole holds those more often. Some structures have more than one record in an assay (separate samples or runs), and their calls can disagree. Calls of active or inactive are those of the source. No stated cut-off is given here; in the data, active means growth inhibition above about 70%; inactive means the rest.

Tests used:
[1] = NCI Yeast Anticancer Drug Screen. Data for the rad50 strain (AID 155);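 further: 0% = growth of vehicle-only cultures of the same strain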; conditions: S. cerevisiae rad50 strain growth inhibition; at 50.0 µM; stronger effect = higher value
How it was run: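 A DNA repair-deficient yeast mutant serves as the test organism; compound-induced growth inhibition is calculated against vehicle-treated cells.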

[2] = NCI Yeast Anticancer Drug Screen. Data for the mec2-1 strain (AID 157); conditions: S. cerevisiae mec2-1 strain, at 50.0 µM, stronger effect = higher value
How it was run: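 Using mec2-1 yeast: add compound, measure growth, express inhibition versus vehicle-treated cultures.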

[3] = NCI Yeast Anticancer Drug Screen. Data for the sgs1 mgt1 strain (AID 161);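 further: 0% = growth of cultures given vehicle only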; conditions: S. cerevisiae sgs1 mgt1 strain, at 50.0 µM, stronger effect = higher value
How it was run: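 Yeast cells carrying a defined DNA-repair defect were exposed to test compounds. Growth inhibition was measured relative to vehicle-treated controls.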

[4] = NCI Yeast Anticancer Drug Screen. Data for the cln2 rad14 strain (AID 165);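 further: 0% = growth equal to vehicle treated cultures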; conditions: S. cerevisiae cln2 rad14 strain, at 50.0 µM, stronger effect = higher value
How it was run: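 Yeast strain cln2 rad14, bearing defects in cell cycle control and DNA repair, serves as the test system; values reflect growth inhibition compared with vehicle.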

[5] = NCI Yeast Anticancer Drug Screen. Data for the bub3 strain (AID 167); conditions: S. cerevisiae bub3 mutant strain, at 50.0 µM, stronger effect = higher value
How it was run: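 Inhibition values come from growth of compound-treated mutant yeast normalised to vehicle-treated controls.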

[6] = NCI Yeast Anticancer Drug Screen. Data for the mlh1 rad18 strain (AID 175); conditions: S. cerevisiae mlh1 rad18 strain growth inhibition; at 50.0 µM; stronger effect = higher value
How it was run: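 Steps: expose repair-defective yeast to compound; measure growth; express inhibition against vehicle-treated controls.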

Measured: growth inhibition

COC1=CC23CCCN2CCc2cc4c(cc2C3C1O)OCO4 (stereo not drawn)
inactive: [1] -6.9% and 0.4% and -9.15% | [2] -23.4% and -25.8% and -28.7% | [3] 16.3% and 17.1% and 15.6% | [4] 4% and 8.1% and 2.4% | [5] -12.8% and -5.35% and -6.25% | [6] -3.85% and -1.8% and -36%

O=C(CC(=O)C(=O)Nc1ccccc1)CC(c1ccccc1)c1c(O)c2ccccc2oc1=O (stereo not drawn)
inactive: [1] 9% | [2] 5.3% | [3] 26.4% | [4] 12.6% | [5] 1.4% | [6] 18.5%

O=NNc1nc2ccccc2[nH]1
inactive: [1] 6.5% | [2] -0.65% | [3] 2.05% | [4] -24.6% | [5] -6.95% | [6] 8.85%

O=C(O)c1ccccc1S
inactive: [1] 7.1% and 0.05% | [2] -7.6% and -15.2% | [3] 9.95% and -8.35% | [4] 18.9% and -22.2% | [5] -1.75% and 5.25% | [6] 2.75% and 11.5%

NC(=O)OCC(O)c1ccccc1 (stereo not drawn)
inactive: [1] -11.6% | [2] 10% | [3] -22.6% | [4] -27.8% | [5] -19.9% | [6] 2.2%

Cc1cccc(-n2c(C)nc3ccccc3c2=O)c1C
inactive: [1] -15.2% | [2] -1.1% | [3] -3.35% | [4] -2.6% | [5] -0.6% | [6] -13.1%

CN(C)P(=O)(N(C)C)N(C)C
inactive: [1] 23.2% | [2] 6.4% | [3] -7.05% | [4] -16.9% | [5] 23.6% | [6] 25.1%

CCOP(=O)(CCBr)Oc1ccc([N+](=O)[O-])cc1 (stereo not drawn)
inactive: [1] -17.9% | [2] 11.8% | [3] -16.4% | [4] -2.6% | [5] 7.3% | [6] -20%

CC(=O)Nc1ccc(C(=O)O)cc1
inactive: [1] 5.05% | [2] -1% | [3] 0.1% | [4] 33% | [5] 0.15% | [6] 1.8%

O=C1SCCC1CO (stereo not drawn)
inactive: [1] -8.65% | [2] 3.9% | [3] -6.8% | [4] -3.15% | [5] -2.3% | [6] -8.45%

CCC[CH2][Pb]([CH2]CCC)([CH2]CCC)[O]C(C)=O
inactive: [1] 9.6% | [2] -7.95% | [3] 16.1% | [4] 25.1% | [5] 25% | [6] 13.3%

CCN(CC)CCc1ccccn1
inactive: [1] -13.4% | [2] -15.5% | [3] -7% | [4] -8.8% | [5] -14.4% | [6] 5.5%

O=C(CP(=O)(O)O)NC(CC(=O)OCc1ccccc1)C(=O)OCc1ccccc1 (stereo not drawn)
inactive: [1] 12.8% and 33% | [2] 7.65% and -0.7% | [3] 16.9% and 20.3% | [4] 14.9% and 12.6% | [5] 2.05% and 1.2% | [6] -3.4% and 3.45%

CCN(CCCl)CCCCCNc1c2ccccc2nc2ccc(OC)cc12
active: [1] 84.5% | [2] 84.5% | [3] 83% | [4] 84.3% | [5] 78.8% | [6] 76%

CCOC(=O)C(Br)C(C)Br (stereo not drawn)
inactive: [1] -13.4% | [2] -39.5% | [3] -23.1% | [4] 7.1% | [5] -9.65% | [6] -22.5%

C[CH2][Sn](=[O])[c]1ccccc1
inactive: [1] -21.9% | [2] -17.6% | [3] 3.3% | [4] 10.3% | [5] -0.9% | [6] -23.4%

NC1CCCCC1.[O]=[Ge].[O]=[Ge].[O]=[Ge][OH].[O]=[Ge][OH]
inactive: [1] -26.9% | [2] -10.9% | [3] -10.8% | [4] 13.1% | [5] 12.9% | [6] 4.95%

CC(C)CC(=O)[O-].CC(C)CC(=O)[O-].N.N.N.N.[Co+3].[O-][Cl+3]([O-])([O-])O.[O-][Cl+3]([O-])([O-])[O-]
inactive: [1] -23.6% | [2] -6.2% | [3] -42.2% | [4] -20.9% | [5] -16.2% | [6] -14.8%

C=C(C)CC1(CC)C(=O)NC(=S)NC1=O
inactive: [1] -11.8% and -1.6% | [2] -21.6% and -1.3% | [3] 0.35% | [4] 6% | [5] -5.6% | [6] -13.4% and 12.1%

c1cc2c(cc1C1OCC3C(c4ccc5c(c4)OCO5)OCC13)OCO2 (stereo not drawn)
75.1% (active) and 30.8% (inactive): [1]
82.5% (active) and 57.4% (inactive): [3]
inactive: [4] 44.4% and 34.4% | [6] 67% and 31.7%
74.6% (active) and -0.05% (inactive): [2]
81.5% (active) and 54.3% (inactive): [5]

CC(C)(CBr)COP1(=O)NCC(C)(C)CO1 (stereo not drawn)
inactive: [1] 13.7% | [2] -3.7% | [3] 3.85% | [4] 20.4% | [5] 4.2% | [6] 10.8%

O=C(/C=C/c1ccc([N+](=O)[O-])cc1Cl)Nc1cccc(S(=O)(=O)F)c1
inactive: [1] 6% | [2] 16.8% | [3] -0.35% | [4] 18.2% | [5] -6.3% | [6] -8.2%

O=C(O)c1ccc([As](=O)(O)O)cc1[N+](=O)[O-]
inactive: [1] -3.85% | [2] -23.1% | [3] -0.65% | [4] 1.7% | [5] -3.6% | [6] 7.4%

O=C(CC(=O)C(F)(F)C(F)(F)C(F)(F)F)c1ccco1.[Ni]
inactive: [1] 17.2% | [2] 3.8% | [3] 27.9% | [4] -9.9% | [5] 2% | [6] 34.6%

CC(Cl)CN(CC(C)Cl)c1ccc(-c2ccccc2)cc1 (stereo not drawn)
inactive: [1] 5.25% | [2] -13.8% | [3] 12.7% | [4] 18% | [5] -5% | [6] -30.9%

[Cl][Hg][c]1ccccc1N=Nc1ccccc1I
active: [1] 99.2% | [2] 98.8% | [3] 99.2% | [4] 98.8% | [5] 99.3% | [6] 99.2%

O=C(NCCNC(=O)Nc1ccccc1S(=O)(=O)F)Nc1ccccc1S(=O)(=O)F
inactive: [1] -17% | [2] -35.2% | [3] -16.1% | [4] 6.55% | [5] -32.1% | [6] -13%

CCC(Br)C(N)=O (stereo not drawn)
inactive: [1] -9.25% | [2] 3.2% | [3] -6.9% | [4] -59.5% | [5] -4.25% | [6] -1%

CCC1(Sc2ncnc3c2ncn3C2OC(CO)C(O)C2O)C(=O)NC(=O)NC1=O (stereo not drawn)
inactive: [1] 4.5% | [2] 2.7% | [3] -7.95% | [4] 16.9% | [5] -6.05% | [6] -7.2%

NCC#CCNCCCN1CC1
inactive: [1] 8.2% | [2] 47.2% | [3] -9.4% | [4] 16.9% | [5] -1.55% | [6] -41.5%

COc1cc(-c2[nH]ccc2Cl)oc1C1=C2N=C3C=C2C(C(C)C)C1CCCCCCCC3 (stereo not drawn)
active: [1] 85.3% | [2] 83.6% | [3] 89% | [4] 89.1% | [5] 88.3% | [6] 89.6%

[CH3][Pb]([CH3])([CH3])[O]C(=O)c1ccc([N+](=O)[O-])cc1
inactive: [1] 28.7% | [2] -41% | [3] 25.1% | [4] 8.8% | [5] 1.15% | [6] 42.2%

CC1CNC2C(=O)NC(=O)NC2N1 (stereo not drawn)
inactive: [1] 3.15% | [2] 1.95% | [3] -10.2% | [4] -5.25% | [5] 5.2% | [6] -4.7%

CCOC(=O)C1C(=O)C(CN(CCCl)CCCl)C(=O)C(C(=O)OCC)C1c1cc(OC)c(OC)c(OC)c1 (stereo not drawn)
inactive: [1] 17.9% | [2] -8.05% | [3] 16.6% | [4] -27.9% | [5] 0% | [6] 30.9%

O=C(Nc1ccccc1Cl)Oc1c(Cl)cc(S(=O)(=O)F)cc1Cl
inactive: [1] 20.4% | [2] 33.6% | [3] 34.1% | [4] 32.6% | [5] -2.05% | [6] 44.2%

CN(C)P(N)(=S)N(C)C
inactive: [1] -2.75% | [2] -9.15% | [3] -1.3% | [4] -15.8% | [5] -22.6% | [6] -7.05%

O=c1cccc2n1CC1CNCC2C1 (stereo not drawn)
inactive: [1] 10.6% | [2] 13.4% | [3] -16.2% | [4] 7.65% | [5] 15.7% | [6] -22.1%

O=C(O)c1cccc(P(=O)(O)O)c1
inactive: [1] 14.3% and 9.3% | [2] -19.3% and -12.9% | [3] -5.25% and 17.4% | [4] 2.35% and 28.6% | [5] -4% and -10.6% | [6] 2.55% and -0.35%
